Assay outcomes: PubChem BioAssay, NMMLSC
In the library only some 3.5% were active in any assay of this set; here they are far more common.
BoNT-F LC inh = inhibitors of Botulinum neurotoxin F light chain protease | Multiplex microsphere protease cleavage assay, flow cytometry | inhibition, % at 10 µM | actives 0.22% (n = 360,000) | AID 588497; in the data active means inhibition above about 35%, passing the limit was not always enough; inconclusive means no clear call, values can overlap the other calls; further: plate controls were buffer without enzyme for full effect and enzyme alone for no effect
Anthrax LF prot = blocks Bacillus anthracis lethal factor protease. inhibition, % at 10 µM. actives 0.12% (n = 360,000). multiplex microsphere protease cleavage assay, LF. P15917. AID 588501; further: plate controls were buffer without enzyme for full effect and enzyme alone for no effect
Autofluor counter = compound fluorescence in toxin protease inhibitor counterscreen. fluorescence intensity (concentration not given with the values). AID 624483. compound autofluorescence counterscreen, microsphere flow cytometry; stronger effect = higher value. actives 3.1% (n = 360,000); in the data active means fluorescence intensity above about 16000; inconclusive means no clear call, values can overlap the other calls
BoNT-A LC inh2 = blocks Botulinum neurotoxin A light chain protease. inhibition, % at 10 µM. actives 0.17% (n = 360,000). AID 588499. multiplex microsphere protease substrate cleavage, flow cytometry; further: plate controls were buffer without enzyme for full effect and enzyme alone for no effect
An asterisk follows results filed as active; ? = inconclusive. Unless noted, no stated cut-off is given here; in the data, active means inhibition above about 30%; inconclusive means no clear call, values can overlap the other calls; inactive means below that.

SMILES	BoNT-F LC inh	Anthrax LF prot	Autofluor counter	BoNT-A LC inh2
Cc1ccc(CN2C(=O)CCC2C(=O)NCCCN2CCOCC2)cc1 (centres undefined)	-4.9	3.4	2760	0.4
CCCNC(=O)c1cc(C2CCCCN2C(=O)c2cc(OC)c(C)c(OC)c2)on1 (centres undefined)	-2.1	-1.5	2933	0.1
CCOc1cc(NC(=S)Nc2cccc(OC)c2)c(OCC)cc1NC(=O)C(C)C	-3.2	-5.6	23255*	?
CCc1c(C)c2ccc(OCC(N)=O)cc2oc1=O	-3.1	1.0	24076*	-2.3
O=[N+]([O-])c1ccc(/C=N/n2c(COc3ccccc3)n[nH]c2=S)cc1	-7.2	-1.8	5892	-0.5
N#CCCCn1c(-c2ccccc2)noc1=O	-1.7	-4.4	23665*	?
Cc1cc(=O)[nH]c(SCC(=O)Nc2ccccc2C#N)c1C#N	5.9	-1.3	21510*	3.0
O=Cc1ccc(-n2cccn2)cc1	-3.8	-5.6	4964	-1.7
CCOc1ccc(NC(=O)Cn2cc(C(=O)c3ccco3)c3ccccc32)cc1	10.7	-14.1	16382*	14.1
O=C(CN1CCC(C(=O)c2ccc(F)cc2)CC1)Nc1ccc(F)cc1	5.8	-0.8	8496	-0.5
O=C1c2ccccc2C(=O)N1CCCCN(C(=O)c1cccc([N+](=O)[O-])c1)c1ccc(Cl)cc1	-5.5	0.3	20654*	-2.9
Cn1c(/C(C#N)=C(\O)c2ccc(S(=O)(=O)N3CCCCC3)cc2)nc2ccccc21	0.0	-2.4	23146*	0.8
CC(C)c1ccc(NC(=O)C2CCN(S(C)(=O)=O)CC2)cc1	-76.3	-1.1	3887	-3.3
c1csc(-c2nnc3ccccn23)c1	9.4	-3.7	18537*	?
O=S1(=O)CC(N2CCCC2)CN1Cc1cn(Cc2ccccc2)nn1 (centres undefined)	9.3	-3.6	6205	0.4
Cc1nn(-c2ccccc2)c(C)c1/C=N/N1CCN(c2ccccn2)CC1	-1.4	-4.4	4594	0.0
COc1ccc(Nc2c(CCc3ccccc3)nc3nc(C)cc(C)n23)cc1	-9.2	0.4	4647	-0.9
O=[N+]([O-])c1ccc(CSc2ccc(S(=O)(=O)N3CCCCCC3)cn2)cc1	0.9	-3.1	5435	-0.3
O=C(NCc1ccc(F)cc1)C1CCCN(C(=O)Nc2ccccc2)C1 (centres undefined)	-0.6	-4.4	19569*	?
CCC(=O)N1CCC1(C)C(=O)Nc1ccc2c(c1)CCN2C(C)=O (centres undefined)	5.9	-8.6	3871	-0.1
CCOC(=O)N(C)C[C@@H]1OCc2cnnn2CCCC(=O)N([C@H](C)CO)C[C@H]1C	0.3	-1.7	3387	0.3
CN(Cc1ccc(Br)s1)C(=O)CNC(=O)c1ccc2c(c1)OCO2	-0.3	0.0	4718	4.4
CC1(C(=O)NCC2CC2)CCN1C(=O)C1(c2ccccc2)CC1 (centres undefined)	5.9	-4.2	3753	0.2
NC(=O)CC[C@H](NC(=O)c1ccc(F)cc1)C(=O)N1CCN(Cc2ccc3c(c2)OCO3)CC1	-2.7	-5.9	4010	-0.8
CC1=CC2=NC(=O)CC(C)(C(=O)N(CC(=O)NC3CCCC3)Cc3ccccc3)N2C=C1 (centres undefined)	3.4	0.8	5539	1.7
SMILES	BoNT-F LC inh	Anthrax LF prot	Autofluor counter	BoNT-A LC inh2
CCCCN(C=O)c1c(CC)nc2ccc(C(=O)N(C)Cc3ccco3)cn12	-2.9	-5.0	3014	0.0
CCOC(=O)N1CCN(C(=O)CN(C2CCCCC2)S(=O)(=O)c2ccc(F)cc2)CC1	13.0	-5.0	9856	1.5
Cc1ccccc1OCCCN1CCOCC1	-20.7	11.6	3547	-2.8
CC(C(=O)Nc1ccc(Cl)cc1)c1ncc(C(F)(F)F)cc1Cl (centres undefined)	-2.2	-0.7	20389*	0.7
Cc1c2c(nc3ccccc13)CC(C)(C)CC2=O	-0.9	0.7	4333	-0.3
C=C(C)c1cccc(C(C)(C)NC(=O)NCc2ccc(OC)c(OC)c2)c1	-1.9	-3.9	23352*	0.1
CCOC(=O)CCc1c(C)nc2ncnn2c1C	-2.3	-1.5	23382*	?
CCc1ccc(-c2nc(CN3CCC(C(=O)NCc4ccc(F)cc4)CC3)c(C)o2)cc1	-8.3	-3.3	24227*	?
CC(=O)c1cccc(NC(=O)c2oc(C)nc2C)c1	-4.3	1.7	24179*	-1.4
CS(=O)(=O)n1nc(-c2ccc(Cl)cc2)nc1SCc1ccccc1	-6.2	-1.2	24875*	-3.7
O=C(COC(=O)c1cnccn1)c1ccc(Br)cc1	-10.4	-1.6	3712	1.1
COC(=O)c1c(N)nc(C)n1-c1ccc(OC)cc1	3.5	-3.5	3166	0.8
COc1ccc(C2c3c(nc[nH]c3=O)Oc3nc[nH]c(=O)c32)cc1	24.5	12.6	3616	-0.1
CC(C)CN(C(=O)CCNC(=O)c1ccc(Cl)cc1)C1CCS(=O)(=O)C1 (centres undefined)	0.5	3.1	3437	0.2
Cc1ccc(-c2nn3c(C)nnc3s2)cc1NC(=O)c1ccc(-c2ccc(Cl)cc2Cl)o1	2.2	1.6	16181*	?
C[C@H](CO)N1C[C@H](C)[C@H](CN(C)C(=O)C2CC2)OCc2cnnn2CCCC1=O	-2.7	-1.2	3087	-0.6
CCCc1cc(N2CCCC(C(=O)Nc3cc(Cl)ccc3OC)C2)n2ncnc2n1 (centres undefined)	0.2	1.4	16461*	?
COc1cc2c(cc1NC(=O)CCCCCN1C(=O)CCC1=O)oc1ccccc12	-2.5	-0.5	24230*	-0.5
CC1CCC(NC(=O)C(NS(=O)(=O)c2ccc(Br)cc2)C(C)C)CC1 (centres undefined)	-3.5	-1.6	3538	-0.1
Cn1c2c(c(=O)n(C)c1=O)CN(Cc1ccccc1)CN2	3.8	-1.9	5602	0.1
Cc1cc(C)n(CCc2nc(-c3cccs3)cs2)n1	-16.8	-1.3	2263	0.0
CCCCCOc1ccc(C(=O)CCN2CCOCC2)cc1	-5.1	-0.8	3418	1.5
COc1cc(S(=O)(=O)Nc2ccccc2C)ccc1Cl	2.9	-2.9	2864	0.4
O=C(O)COc1ccc(NC(=O)c2ccc3c(c2)C(=O)N(CC2CCCO2)C3=O)cc1 (centres undefined)	4.3	-1.0	3978	-0.2
c1ccc(-n2nnnc2Sc2n[nH]c(-c3ccncc3)n2)cc1	-5.6	-2.3	24881*	-3.4
COc1ccc(C(CNC(=O)c2cccc(S(=O)(=O)N3CCOCC3)c2)N2CCCC2)cc1 (centres undefined)	-2.2	-0.3	8558	-2.2
O=C(Nc1cccc(C(=O)O)c1)/C(=C\c1ccccc1)NC(=O)c1ccccc1Cl	41.1*	2.1	5393	4.1
CC(C)Oc1cccc(-c2cc(C(=O)N3CCN(c4ncccn4)CC3)c3ccccc3n2)c1	-3.4	-3.2	23367*	?
CC(C)CCNC(=O)CSc1nc2ccsc2c(=O)n1NC(=O)c1ccccc1	1.7	-3.4	21825*	0.7
